# Measured values from PubChem BioAssay (NCI).
# About 83,000 compounds went through this panel and 20% of them were active in at least one assay; those are over-represented in the sample as a whole.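 Percent growth is the endpoint: 0 to 100 indicates growth inhibition (40 means 60% inhibition), 0 means no net growth, and negative values indicate cell death.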 A number with no mark means an inactive call. Calls of active or inactive are those of the source. How the source made its calls: active means growth percent below 10; inactive means the rest.
# Key:
# Assay in all cases: NCI-60 one-dose screen, 48 h (100 = growth as untreated, 0 = no growth, -100 = all killed)
# SR leukemia = settings: 10 µM unless noted
# RPMI-8226 leukemia = settings: 10 µM unless noted
# OVCAR-8 ovarian = settings: 10 µM unless noted
# OVCAR-5 ovarian = settings: 10 µM unless noted
# OVCAR-4 ovarian = settings: 10 µM
# SK-OV-3 ovarian = settings: 10 µM unless noted
# IGROV1 ovarian = settings: 10 µM unless noted
# OVCAR-3 ovarian = settings: 10 µM unless noted
# HS 578T breast = settings: 10 µM unless noted
# NCI/ADR-RES ovarian = settings: 10 µM unless noted
# T-47D breast = settings: 10 µM unless noted
# MDA-MB-435 melanoma = settings: 10 µM unless noted
# MCF7 breast = settings: 10 µM unless noted
# HCT-116 colon = settings: 10 µM unless noted
# HCC-2998 colon = settings: 10 µM unless noted
# KM12 colon = settings: 10 µM unless noted
# SW-620 colon = settings: 10 µM unless noted
# BT-549 breast = settings: 10 µM unless noted
SMILES,growth (SR leukemia),growth (RPMI-8226 leukemia),growth (OVCAR-8 ovarian),growth (OVCAR-5 ovarian),growth (OVCAR-4 ovarian),growth (SK-OV-3 ovarian),growth (IGROV1 ovarian),growth (OVCAR-3 ovarian),growth (HS 578T breast),growth (NCI/ADR-RES ovarian),growth (T-47D breast),growth (MDA-MB-435 melanoma),growth (MCF7 breast),growth (HCT-116 colon),growth (HCC-2998 colon),growth (KM12 colon),growth (SW-620 colon),growth (BT-549 breast)
O=C(CCN1CCCCC1)c1ccc(Cl)cc1,112%,85.8%,113%,102%,105%,103%,107%,106%,108%,114%,92.6%,105%,91.8%,96.7%,112%,102%,–,–
O=C(Nc1cccc(F)c1)c1cc(=O)[nH]c2cc(Br)ccc12,21.8%,76.1%,71.8%,63.3%,70.6%,51.8%,40.5%,23.5%,52.4%,53.2%,48.1%,-21.8% (active),17.6%,19.1%,65%,21.5%,27.7%,–
Cc1cc[n+](CCCCCCCCCC[n+]2ccc(C)cc2)cc1,98.9%,102%,99%,97.9%,99.4%,97.8%,112%,99.4%,102%,94.3%,–,102%,93.6%,96.4%,92.8%,–,103%,101%
O=C1/C(=C\c2cn(CC(O)CN3CCCCC3)c3ccccc23)c2ccccc2N1c1c(Cl)cccc1Cl (centres undefined),-13% (active),-25.7% (active),-86.8% (active),-92.7% (active),-68.6% (active),-99.7% (active),-70.2% (active),-99.6% (active),-55.3% (active),-56% (active),–,-93.3% (active),-77.5% (active),-78.6% (active),-82.4% (active),-95.3% (active),-91.8% (active),-86.1% (active)
Oc1c(CNCCNCc2cc(Cl)cc(Cc3ccccc3)c2O)cc(Cl)cc1Cc1ccccc1,5.69% (active),20.8%,14.3%,52.9%,27.1%,15.4%,12.8%,29.5%,40.7%,8.69% (active),26.1%,22.8%,17.4%,18.6%,20.2%,20.5%,29.6%,–
Cc1cccc(/C=C2\N=C(c3ccccc3)N(c3ccc(S(N)(=O)=O)cc3)C2=O)c1,69.6%,99.3%,73%,99.1%,77.1%,98.8%,96.2%,102%,76.1%,88.7%,85.2%,92.3%,82.1%,83.9%,99.8%,98.1%,–,–
COc1cc(-c2nc(SCCC(C)C)nc(Nc3ccccc3)c2C#N)cc(OC)c1OC,79.8%,92.2%,97.7%,99.4%,88.3%,107%,100%,103%,-8.69% (active),95.5%,–,92.9%,92.7%,91.7%,116%,100%,104%,96.4%
CCOC(=O)C(=Cc1ccccc1[N+](=O)[O-])C(=O)OCC,-10% (active),10.7%,12.2%,-31.5% (active),24.7%,62.4%,37.8%,-20.7% (active),47.2%,-29.4% (active),25.5%,15.6%,10.4%,7.82% (active),48.3%,-17.7% (active),–,–
Cc1ccc(S(=O)(=O)Oc2ccc(Br)cc2Br)cc1,22%,73.3%,95.1%,89.5%,72.4%,79.4%,73.3%,86.9%,87.7%,62.3%,70.7%,-46% (active),75.7%,49.3%,78.3%,45.9%,58.6%,–
CCN(CC)c1cc(N)c(Cc2c(N)cc(N(CC)CC)cc2Cl)c(Cl)c1,34.8%,3.27% (active),37.3%,92.3%,23.8%,49.8%,54.7%,47.2%,56%,81.5%,–,38.7%,24.7%,38.3%,47%,–,80%,24.9%
O=C(NCCCNC(=O)OCc1ccc2cccc(O)c2n1)OCc1ccc2cccc(O)c2n1,12.1%,18.4%,23%,59.9%,39.2%,76.6%,24.1%,14.8%,57.2%,41.5%,49.1%,18.5%,19.3%,-46.3% (active),85.1%,53.3%,–,–
CCCCC(CCCCCC(CCCC)C1NC(C)Cc2cc(OC)c(OC)cc21)C1NC(C)Cc2cc(OC)c(OC)cc21 (centres undefined),-79.2% (active),-48.3% (active),-74.3% (active),-96.4% (active),-90.1% (active),-87.3% (active),-34.8% (active),-94.2% (active),-38.6% (active),-88.3% (active),-76.8% (active),-73.4% (active),-95.1% (active),-97.5% (active),-97.3% (active),-94.7% (active),-80.8% (active),–
O=C(N[C@@H]1CCCc2ccccc21)[C@H](CCC(=O)N1CCN(C2CCCCC2)CC1)N1C(=O)[C@@H](N2C(=O)OC[C@@H]2c2ccccc2)[C@H]1/C=C/c1ccccc1,-25.1% (active),-13.9% (active),54.4%,93.5%,36.8%,70.6%,49.3%,32.5%,48.1%,33.3%,44.4%,9.89% (active),16.5%,23.8%,11.6%,35.5%,37.7%,–
Nc1nc(Nc2ccccc2)c2ncn(Cc3cc4c(cc3Br)OCO4)c2n1,10.5%,9.96% (active),6.21% (active),32.1%,40.6%,11.5%,37.5%,2.58% (active),34.1%,8.6% (active),72.3%,-16.9% (active),12.4%,7.79% (active),23%,11.6%,–,–
O=C(CSc1nc2ccc([N+](=O)[O-])cc2[nH]1)Nc1cccc(Cl)c1,12.7%,-19.6% (active),18.7%,61.4%,2.46% (active),29.4%,37.9%,19%,38.3%,25.4%,–,20.5%,15.3%,14.7%,34.4%,23.9%,39.9%,17.2%
CCNc1cc2c(cc1Br)-c1ccccc1C2=O,91.6%,100%,90.1%,115%,92.5%,90.4%,82%,91.8%,96.8%,96%,34.4%,114%,26.8%,97.8%,102%,83.4%,98.9%,–
Cn1cc(-c2noc(-c3cn(C)c4ncc(F)cc34)n2)c2cc(Br)ccc21,37.1%,87.9%,55.2%,64.4%,-40.3% (active),84.4%,73.3%,38.5%,58.7%,61.5%,25.2%,72.3%,51.8%,32.7%,107%,58.1%,57.3%,–
COc1cc(OC)cc(C(=O)Nc2cc(-c3cccnc3)nc(NCCCN3CCOCC3)n2)c1,57.9%,79.1%,91.8%,100%,117%,93.9%,97.4%,105%,69%,95.4%,72.8%,102%,88%,89.2%,123%,104%,99.9%,–
